Assay outcomes as filed in PubChem.
This excerpt belongs to a sample that is enriched for hits.
U2OS ROS induce = ROS inducers in U2OS cancer cells, primary screen, cell-based, H2DCF-DA fluorescence | U2OS ROS induction | ROS induction (% of piperlongumine), % at 10 µM | 2% of 46,000 active | AID 624156, 2012; in the data active means ROS induction above about 79%, passing the limit was not always enough;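 further: 0% = DMSO vehicle median and 100% = reference compound median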
Numbers without * were called inactive.

SMILES	U2OS ROS induce
CCc1ccc(NC(=O)CSc2nc3ccccc3c(=O)n2CCc2ccccc2)cc1	-2.7
C[C@@H]1CN([C@@H](C)CO)C(=O)Cc2cc(NC(=O)CCN3CCOCC3)ccc2O[C@@H]1CN(C)Cc1ccc(Oc2ccccc2)cc1	63.7
C[C@H](CO)N1C[C@H](C)[C@H](CN(C)C(=O)Nc2ccc(F)cc2)Oc2ncc(-c3cccc(C(F)(F)F)c3)cc2C1=O	91.4*
C[C@H]1CN([C@@H](C)CO)C(=O)c2cc(NS(=O)(=O)c3cccs3)ccc2O[C@H]1CN(C)Cc1ccc(Oc2ccccc2)cc1	1.6
COc1ccc(C(=O)COc2ccc(NC(=O)c3cccc([N+](=O)[O-])c3)cc2)cc1	7.4
Cc1ccc(S(=O)(=O)N(CCc2ccccc2)CC(=O)Nc2ccc(C(C)C)cc2)cc1	32.0
COc1ccc(NC(=O)N(C)C[C@@H]2Oc3ccc(NC(=O)NC(C)C)cc3CC(=O)N([C@H](C)CO)C[C@H]2C)cc1	110.2*
C=C1C(=O)O[C@@H]2[C@H]3O[C@]3(C)CCC=C(C)CC[C@@H]12	101.1*
CCCNC(=O)c1cc(=O)n(Cc2ccc(C)cc2)c2ccccc12	-7.0
CCSc1nnc2n(/N=C/c3cccs3)cnn12	-6.5
CCCNC(=O)c1ccccc1Br	-6.8
O=C(CCCn1c(=O)c2cccn2c2ccccc21)NC1CCCc2ccccc21 (stereo not given)	6.2
CCOC(=O)c1cnc2c(C(F)(F)F)cccc2c1N1CCN(C)CC1	49.6
CN(Cc1ccccc1)C(=O)CSc1nc2ccc(Br)cc2c2nc3ccccc3n12	12.2
COc1ccc(CNC(=O)C2c3ccccc3C(=O)N(C)C2c2cccs2)cc1 (stereo not given)	-17.4
C[C@@H]1CN([C@@H](C)CO)C(=O)c2cc(NC(=O)Cc3ccccc3)ccc2O[C@@H]1CN(C)Cc1ccc(-c2ccccc2)cc1	59.9
Cc1ccc(SCC(=O)Nc2cc(C)on2)cc1	-6.3
NC(N)=Nc1nc2ccccc2s1	-11.2
C[C@@H]1CN([C@H](C)CO)C(=O)Cc2cc(NS(=O)(=O)c3ccc(Cl)cc3)ccc2O[C@H]1CN(C)Cc1ccccc1	0.4
Cc1ncoc1C(=O)Nc1ccccc1F	-18.1
O=C(CSc1nc2ccccc2c(=O)n1CCC(=O)N1CCCCC1)c1ccccc1	18.2
O=C(CSc1cn(CC(=O)N2CCOCC2)c2ccccc12)NCc1ccco1	-9.1
CCOC(=O)C1=CN(c2ccc(C)cc2)C=C(C(=O)OCC)C1c1cccs1	111.7*
Cc1c(Cc2ccccc2)c(Cl)n2c(nc3ccccc32)c1C#N	163.7*
C[C@H](CO)N1C[C@H](C)[C@H](CN(C)S(=O)(=O)c2ccc(F)cc2)Oc2ccc(NC(=O)Nc3ccc(C(F)(F)F)cc3)cc2CC1=O	85.2*
SMILES	U2OS ROS induce
C[C@H](CO)N1C[C@H](C)[C@H](CN(C)Cc2ccc(Oc3ccccc3)cc2)Oc2c(NC(=O)Nc3ccccc3)cccc2C1=O	4.2
CC(C)CCSc1nc(N)c2c3c(sc2n1)CCCC3C (stereo not given)	34.3
C[C@@H]1CN([C@@H](C)CO)C(=O)c2cccc(NS(=O)(=O)c3ccccc3)c2O[C@@H]1CN(C)Cc1ccc(Cl)c(Cl)c1	1.4
CCc1ccccc1NC(=O)c1ccc2nc(N3CCC(C)CC3)sc2c1	0.9
O=C(O)c1ccccc1C(=O)NCC1CCCO1 (stereo not given)	2.8
O=C(CCCCC(=O)N/N=C/c1ccc(I)cc1)NO	-1.5
Cc1ccc(CSc2nc3ccccc3s2)cc1	3.7
CCCOC(=O)COc1ccc2c(=O)c(-c3ccccc3OC)coc2c1	235.7*
COc1ccc(NC(=O)N(C)C[C@H]2Oc3c(cccc3N(C)C)C(=O)N([C@@H](C)CO)C[C@H]2C)cc1	-4.0
CCOC(=O)CC(Nc1nc(N2CCOCC2)nc(N2CCOCC2)n1)c1ccc(C)cc1 (stereo not given)	0.9
C=C[C@]1(C)C[C@H](O)[C@H]2C(=C)C(=O)O[C@@H]2[C@H]1C(=C)CO	15.4
O=C(OCCNc1c(F)c(F)nc(F)c1F)c1ccccc1	-11.1
COc1ccc(S(=O)(=O)N(C)C[C@@H]2Oc3ccc(N(C)C)cc3CC(=O)N([C@H](C)CO)C[C@H]2C)cc1	95.5*
COc1ccc2oc(=O)c3c(c2c1)CC(C(F)(F)F)S3 (stereo not given)	7.8
C[C@H](CO)N1C[C@H](C)[C@H](CN(C)Cc2ccccc2)Oc2ccc(NS(=O)(=O)c3ccc(Cl)cc3)cc2CC1=O	16.0
COCCOC(=O)N1C(=O)[C@@]2(c3cc(C#CC4=CCCCC4)ccc31)[C@H](c1ccccc1OCCO)N1[C@H](c3ccccc3)[C@H](c3ccccc3)OC(=O)[C@H]1[C@@H]2C(N)=O	84.2*
COc1ccc(NC(=O)N(C)C[C@H]2Oc3ccc(NC(=O)NC(C)C)cc3CC(=O)N([C@@H](C)CO)C[C@@H]2C)cc1	-7.5
C=C1C(=O)O[C@H]2C1CCC(=C)[C@@H]1C[C@H](OC(=O)C=C(C)C)C(=C)[C@@H]12 (stereo not given in full)	5.8
COc1ccc(S(=O)(=O)N(C)C[C@@H]2Oc3ccc(NC(=O)Nc4ccc(F)cc4)cc3CC(=O)N([C@H](C)CO)C[C@H]2C)cc1	-14.4
COc1ccc([Si](C)(C)[C@@H]2[C@@H](CCO)O[C@]3(C(=O)N(Cc4ccc(N5CCC5=O)cc4)c4ccccc43)[C@H]2C)cc1	127.6*
COc1ccc(C)cc1N(CC(=O)Nc1ccccc1-c1ccccc1)S(C)(=O)=O	11.5
O=S(=O)(Nc1nc2ccccc2nc1-[n+]1ccccc1)c1ccccc1	10.4
CCc1ccc(N2NC(=O)/C(=C/c3ccc4c(c3)n(C)c(=O)n4C)C2=O)cc1	3.4
C[C@H](CO)N1C[C@H](C)[C@@H](CN(C)Cc2ccc(Oc3ccccc3)cc2)Oc2ccc(NC(=O)Cc3cn(C)c4ccccc34)cc2C1=O	113.1*
C[C@H](CO)N1C[C@H](C)[C@H](CN(C)S(=O)(=O)c2cn(C)cn2)Oc2ncc(C#Cc3ccc(C(F)(F)F)cc3)cc2C1=O	7.4
SMILES	U2OS ROS induce
C[C@@H]1CCCCO[C@@H](CN(C)S(C)(=O)=O)[C@@H](C)CN([C@H](C)CO)C(=O)c2cc(NC(=O)Nc3ccccc3)ccc2O1	5.2
N#CCSc1ccc2nnc(-c3ccncc3)n2n1	-3.7
COc1ccc([Si](C)(C)[C@H]2[C@H](CCn3cc([C@H](O)c4ccccc4)nn3)O[C@@]3(C(=O)N(Cc4ccc(N5CCC5=O)cc4)c4ccccc43)[C@@H]2C)cc1	17.0
C[C@H](CO)N1C[C@H](C)[C@H](CN(C)S(=O)(=O)c2cn(C)cn2)Oc2ncc(C#CCN(C)C)cc2C1=O	4.2
Cc1ccc(S(=O)(=O)Nc2ccc3c(c2)CC(=O)N([C@H](C)CO)C[C@@H](C)[C@@H](CN(C)Cc2ccc(C(F)(F)F)cc2)O3)cc1	4.0
O=C(C1CC(=O)N(c2ccc(OCc3ccccc3Cl)cc2)C1)N1CCOCC1 (stereo not given)	-1.6
O=c1[nH]nc(CSc2ccc(Cl)cc2)c2ccccc12	-4.7
COc1ccc(OC)c(S(=O)(=O)N(C)CC(=O)N2CCOCC2)c1	-13.0
O=C1O[C@@H](c2ccccc2)[C@@H](c2ccccc2)N2[C@@H](c3ccc(O)cc3)[C@]3(C(=O)Nc4ccccc43)[C@@H](C(=O)NC[C@H](O)c3ccccc3)[C@H]12	5.3
O=C(c1ccccc1SCc1ccccc1)N1CCCc2ccccc21	13.2
Cc1c(Cc2ccc(Cl)cc2)c(=O)n2c([nH]c3ccccc32)c1C#N	13.2
COC(=O)COc1ccc(NC(=O)c2ccc(OC)c([N+](=O)[O-])c2)cc1	117.7*
Cc1ccc(Cl)cc1NC(=O)CN(c1ccccc1F)S(C)(=O)=O	-9.2
